Screening results: PubChem BioAssay, National Center for Advancing Translational Sciences (NCATS)
AID inh: inhibitors of human activation induced cytidine deaminase. Q9GZX7. AID deamination FRET fluorescence, UDG-coupled, 4 h. Potency, µM (series often up to 115 µM), hits mostly inhibitors. 91,000 compounds, 0.32% hits. AID 1347428; also: nearly all actives have a fitted effect of over 25% in size
Target sequence (Q9GZX7 whole entry, looked up): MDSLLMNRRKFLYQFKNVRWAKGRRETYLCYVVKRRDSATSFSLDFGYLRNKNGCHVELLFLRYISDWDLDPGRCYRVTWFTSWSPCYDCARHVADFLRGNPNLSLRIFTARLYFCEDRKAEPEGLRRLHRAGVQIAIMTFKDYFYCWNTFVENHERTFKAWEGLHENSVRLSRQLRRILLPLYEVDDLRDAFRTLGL
UDG counter: UDG inhibition counter-screen. FRET deamination/UDG coupled assay, UDG read, 4 h. Potency, µM (top dose mostly 115 µM), for the others: at the highest dose activity change, negative = inhibition, actives largely listed as inhibitors. 91,000 compounds, 0.14% hits; also: nearly all actives have a fitted effect of over 65% in size
Starred values were filed as active, the others as inactive; i = inactive; ? = inconclusive; [ ] = dose if it differs, or a comment. Compounds with a hit are over-represented: about 0.47% of the library has one in this group of screens. Calls follow the shape of the dose curve; as a rule, active = well fitted curve in the direction sought with a large enough effect; inconclusive = small, poorly fitted or top-dose-only effect, or another doubt; inactive = no such curve, though single readings can be large; an effect the other way counts as inactive or inconclusive. % is scaled to controls: 0 for no effect and ±100 for the full control effect; potency is read from the fitted curve at half-maximal effect.

SMILES | AID inh | UDG counter
c1ccc(CN2CCC(=NNc3nncc4ccccc34)CC2)cc1 | i | 5.0%
NO | 39.8µM* | 28.2µM*
O=C(NCc1cccnc1)C1CCN(Cc2cc3ccccc3n2Cc2cccc(Cl)c2)CC1 | i | -24.7%[57.5 µM]
CCOC(=O)c1ccc(CN(Cc2ccc(C)cc2)S(=O)(=O)c2ccc(NC(C)=O)cc2)cc1 | i | -12.4%
COc1cccc(N2CCN(C(=O)c3ccc4c(Cl)c5c(nc4c3)CCCC5)CC2)c1 | 20µM* | -12.6%
COc1ccc(NC(=O)CCS(=O)(=O)c2nc(-c3cccs3)cc(C(F)(F)F)n2)cc1 | i | -6.5%
CCOC(=O)c1ccc(N2CCN(C(C)=O)CC2)c(NC(=O)c2ccccc2C)c1 | i | 0.3%
COCCCNC(=O)c1oc2c(c1C)-c1nn(Cc3cccc(Cl)c3)cc1CC2 | 89.1µM* | -13.7%[57.5 µM]
COc1cccc(Cc2nc3ccccc3nc2SCC(=O)N2CCCCC2C)c1 (centres undefined) | ? | -2.8%
CCOc1ccccc1N1CC(c2nc3ccccc3n2CCCCOc2cc(C)ccc2C)CC1=O (centres undefined) | i | -9.6%
COc1ccc(OCCn2c(C3CC(=O)N(c4ccc(F)cc4)C3)nc3ccccc32)cc1 (centres undefined) | ? | -25.5%
COc1ccc(Cn2c(SCC(=O)N3CCN(c4ccc(F)cc4)CC3)nc3ccccc32)cc1 | i | 6.5%
CCOc1ccc(-n2c(SCc3nc(-c4ccccc4C)no3)nnc2-c2ccccc2)cc1 | i | 8.0%
CCn1cc(S(=O)(=O)c2ccc(OC)cc2)c(=O)c2cc(F)c(N3CCC(C)CC3)cc21 | 17.8µM* | -26.3%
CCOC(=O)c1c(C)oc2nc(C)nc(N3CCN(c4ccccc4)CC3)c12 | i | 0.7%
Cc1cc(C)n(-c2nc3ccccc3nc2N2CCN(C(=O)c3ccccc3)CC2)n1 | i | 11.7%
Cc1ccc(NC(=O)Nc2cn(C)c(=O)c3ccccc23)c(Cl)c1 | i | -8.9%
COc1cccc(-c2nn(C)c3sc(C(=O)N4CCN(c5cccc(C)c5)C(C)C4)cc23)c1 (centres undefined) | 39.8µM* | ?
Cc1cccc(NC(=O)CN(C)S(=O)(=O)c2ccc3c(c2)c(=O)n(C)c(=O)n3C)c1 | i | -4.6%
CCCCNC(=O)c1cnn2c(C)c(Cc3c(C)cc(C)cc3C)c(C)nc12 | ? | -27.6%
Cc1cc(C)n(-c2nc3ccccc3nc2N2CCN(S(=O)(=O)c3ccc4ccccc4c3)CC2)n1 | i | 89.1µM*
CCc1ccccc1N1CC(c2nc3ccccc3n2CCC2CCCCC2)CC1=O (centres undefined) | ? | 79.4µM*
Cc1cccc(-n2c(SCC(=O)Nc3ccccc3Cl)nc3n[nH]c(C)c3c2=N)c1 | i | 2.4%[57.5 µM]
CCCNCc1ccsc1 | i | 6.1%
CCn1cc(S(=O)(=O)c2ccc(OC)cc2)c(=O)c2cc(F)c(N3CCCCCC3)cc21 | i | -8.7%
SMILES | AID inh | UDG counter
Cc1nc(-c2c(Cl)cccc2Cl)sc1C(=O)N[C@H](C(=O)O)C(C)C | i | -8.5%
O=C(CCS(=O)(=O)c1nc(-c2cccs2)cc(C(F)(F)F)n1)Nc1ccc(OC(F)(F)F)cc1 | 10µM* | -24.2%
O=C(CSc1nnc(-c2ccccc2Cl)o1)N1CCCc2ccccc21 | 28.2µM* | -17.0%
COC1=C(OC)C(=O)c2ccccc2C1=O | 44.7µM* | -16.7%
COc1ccc(-c2nnc3n2C(C)(C)Cc2c-3ccc3ccccc23)cc1OC | i | 8.5%
COc1ccc(C(=O)Nc2ccc(NC(=O)c3cccs3)cc2)cc1OC | 63.1µM* | -19.0%
CCCOc1cccc(CNc2ccc(F)cc2)c1 | i | -0.5%
Cc1ccc(C)c(N2CCN(C(=O)c3cc4ccc5cccnc5c4[nH]3)CC2)c1 | ? | 0.0%
COc1ccccc1C(=O)Oc1c(Sc2ccccc2)c(C)nn1-c1ccccc1 | 44.7µM* | ?
N#Cc1nc(C2CC2)oc1N1CCN(Cc2cccc(F)c2)CC1 | i | -8.8%
CCCCn1c(SCc2cc(=O)oc3cc(C)ccc23)n[nH]c1=O | i | -0.6%
COc1ccc(-c2nc3ccccc3n2Cc2ccc(C(C)C)cc2)cc1 | ? | -3.9%
Cc1cccc(NC(=S)NNC(=O)c2ccccc2)c1 | i | -3.9%
Cc1cc(-n2c(C)nc3ccccc3c2=O)ccc1NC(=O)c1cccc([N+](=O)[O-])c1C | i | 89.1µM*
CN(C)C/C=C(/c1ccc(Br)cc1)c1cccnc1 | i | -1.9%
Cc1ccc(/C=C/c2onc(C)c2S(=O)(=O)N2CCC(C(=O)N3CCC(N(C)C(C)C)CC3)CC2)cc1 | 44.7µM* | -19.5%
O=C1OC(C(=O)OCc2ccc3c(c2)OCO3)Cc2ccccc21 (centres undefined) | i | -2.0%
Cc1cc(Nc2cccc(C(F)(F)F)c2)nc2ccc(NC(=O)Cc3ccc(Cl)cc3)cc12 | 35.5µM* | -16.8%
